TDP1 cell noCPT: qHTS for Inhibitors of human tyrosyl-DNA phosphodiesterase 1 (TDP1): qHTS in cells in absence of CPT; AID 686978, 2013; Potency, µM (series often up to 46.2 µM), without a hit: at the top dose activity change, negative = growth inhibition, most hits filed as inhibitors; DT40 Tdp1-/- hTDP1 cells, no CPT, ATP luminescence, 48 h; actives 15% (n = 420,000); further: potency means the concentration at half of the fitted maximal effect; nearly all actives have a fitted effect of over 55% in size
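Growth kinetics read by CellTiter-Glo luminescence after ≥48 hr at 37 °C. Cells: DT40 Tdp1-/- stably carrying human TDP1, 400 per well, compound exposure in the absence of CPT (DMSO vehicle).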
VP16 counter: Gal4-VP16 reporter inhibition counter-screen. Drosophila S2 Gal4-VP16 UAS-luciferase, luminescence, 20 h. Potency, µM (series often up to 53.6 µM), for the others: at the highest dose activity, negative = inhibition, most hits filed as inhibitors. actives 3.5% (n = 310,000). AID 2546;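 further: Gal4-VP16 expression switched on by copper sulfate through the metallothionein promoter; potency means the concentration at half of the fitted maximal effect; nearly all actives have a fitted effect of over 50% in size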
RORg inh: ROR gamma (mouse) transcription inhibition. P51450. Drosophila S2 Gal4-RORgamma UAS-luciferase reporter, 20 h. Potency, µM (highest dose often 53.6 µM), inactives show at the highest dose activity change, negative = inhibition, usual class: inhibitors. actives 5.4% (n = 310,000). AID 2551; further: potency means the concentration at half of the fitted maximal effect; nearly all actives have a fitted effect of over 60% in size
Target sequence (P51450 whole entry, looked up, the tested form may be a part): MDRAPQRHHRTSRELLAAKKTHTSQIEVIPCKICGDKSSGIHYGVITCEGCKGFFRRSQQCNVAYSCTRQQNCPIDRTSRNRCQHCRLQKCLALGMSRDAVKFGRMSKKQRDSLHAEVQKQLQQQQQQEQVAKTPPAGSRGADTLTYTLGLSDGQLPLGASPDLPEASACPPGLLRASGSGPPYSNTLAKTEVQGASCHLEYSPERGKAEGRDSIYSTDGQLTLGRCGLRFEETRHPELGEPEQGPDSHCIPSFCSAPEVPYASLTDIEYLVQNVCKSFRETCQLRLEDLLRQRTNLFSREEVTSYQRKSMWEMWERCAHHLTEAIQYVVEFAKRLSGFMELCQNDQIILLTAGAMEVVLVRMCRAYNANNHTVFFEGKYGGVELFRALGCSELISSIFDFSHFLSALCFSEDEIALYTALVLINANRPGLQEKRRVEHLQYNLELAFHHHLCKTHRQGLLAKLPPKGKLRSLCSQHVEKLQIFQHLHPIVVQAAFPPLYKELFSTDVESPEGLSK
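A Gal4/UAS one-hybrid system in insect cells: metallothionein-promoter Gal4–ROR gamma fusion plus Photinus luciferase reporter. Copper sulfate 700 uM final, 20 hr ambient incubation, luminescent detection after 10 min with reagent.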
ELG1 DNA repair: ELG1-dependent DNA repair inhibition | HEK293T ELG1-luciferase reporter, luminescence, 16 h; DNA damage induced by 5-fluorouridine | Potency, µM (titrated, usually from 46.1 µM), for inactives: at the highest dose activity change, negative = inhibition, usual class: inhibitors | actives 2.3% (n = 330,000); further: potency means the concentration at half of the fitted maximal effect; nearly all actives have a fitted effect of over 55% in size
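DMSO vehicle served as the neutral condition. Each well held 2,000 cells given 5-fluorouridine plus compound; after 16 hr at 37 °C/5% CO2, ONE-Glo was added and luciferase measured 30 min later.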
IL1B secr inh: blocks inflammasome-driven IL-1 beta release; AID 743279; actives 4.7% (n = 360,000); activity change, % at 57.5 µM; THP-1 LPS/ATP IL-1B secretion, AlphaLISA, 16 h; stronger effect = lower value; in the data active means activity change below about -50%; inconclusive means mostly about -30% to -49%
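Secreted IL-1B measured by AlphaLISA bead assay after 16 h compound exposure of THP-1 cells; compounds (final up to 57.5 uM) added 1 h before LPS (250 ng/mL) and ATP (1.25 mM) stimulation; lower signal means less secretion.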
TDP1 cell CPT: DT40-hTDP1 cell growth loss with CPT; chicken DT40 Tdp1-/-;hTDP1 cells + 20 nM CPT, ATP luminescence, 48 h; actives 12% (n = 420,000); Potency, µM (doses to about 46.2 µM), without a hit: top-dose activity change, negative = growth inhibition, usual class: inhibitors; further: potency means the concentration at half of the fitted maximal effect; nearly all actives have a fitted effect of over 55% in size
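Chicken DT40 Tdp1-/- cells complemented with human TDP1, 400 cells/well, exposed to compounds plus 20 nM camptothecin for at least 48 h at 37 C; viability read as ATP content by CellTiter-Glo luminescence.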
Starred values were filed as active, the others as inactive; i = inactive; ? = inconclusive; . = no result given; ! = a repeat was not active; [ ] = dose if it differs, or a comment. Shown are actives, neighbours in structure and some others; about 21% of the full set was active somewhere. Unless noted, the call rests on the fitted dose curve; in most records, active means well fitted curve in the direction sought with a large enough effect; inconclusive means small, poorly fitted or top-dose-only effect, or another doubt; inactive means no such curve, though single readings can be large; an effect the other way counts as inactive or inconclusive. On the % scale 0 is the no-effect control and ±100 the full control effect.

SMILES	TDP1 cell noCPT	VP16 counter	RORg inh	ELG1 DNA repair	IL1B secr inh	TDP1 cell CPT
c1cncc(CNc2nc(-c3ccoc3)nc3ccccc23)c1	21µM*	6%	4%	.	.	?
CCCN(Cc1ccccc1)C(=S)NC(=O)c1ccccc1[N+](=O)[O-]	-30%	1µM*	0.35µM*	?	0	-8%
O=C1CN(C(=O)c2ccco2)C(c2ccccc2)c2cc(Cl)ccc2N1 (configuration not stated)	16µM*	12%	?	?	11	16µM*
Cc1cc(C)c(S(=O)(=O)Nc2ccc(O)cc2)cc1C	21µM*	-5%	?	-8%	0	?
O=C(CC(c1ccccc1)c1ccco1)N1CCCCC1 (configuration not stated)	.	-2%	32%	-1%	.	.
COCCCn1c(SCc2cccc(Cl)c2)nc2c(sc3ccccc32)c1=O	?	.	.	.	.	-29%
O=C1NC[C@@H](CCCCN2C[C@H](Cc3ccccc3)N(Cc3ccccc3)C(=O)C2=O)N(CCc2ccccc2)C1=O	-22%	.	.	.	-13	-13%
Cc1cccc(C)c1NC(=O)C(c1ccnc2ccccc12)n1c(=O)c(-c2ccccc2)nc2ccccc21 (configuration not stated)	15µM*	.	.	.	-20	?
NC(=O)c1nsc(C(=O)N(c2ccc(F)cc2)C(C(=O)NC2CCCC2)c2ccncc2)c1N (configuration not stated)	-12%	-14%	5%	4%	2	1%
C=CCn1c(SC(F)F)nc2scc(-c3ccco3)c2c1=O	5%	5µM*	?	25%	?	9%
O=C(c1ccc(Cl)c(S(=O)(=O)N2CCCC2)c1)N1CCN(c2ccccc2F)CC1	16µM*	5%	12%	?	-1	?
COc1ccc2[nH]cc(/C=C/c3cc[n+](C)cc3)c2c1	5.2µM*	4%	14%	-9%	20	?
CCC(C)C(=O)N1c2ccccc2C(=C2SC(C(=O)OC)=C(C(=O)OC)S2)C(=S)C1(C)C (configuration not stated)	13µM*	-17%	-10%	-18%	-59*	11µM*
Cc1sc(N/N=C/C=C/c2ccccc2)nc1-c1ccccc1	?	?	3.5µM*	2%	-20	?
CC(C)C(NS(C)(=O)=O)c1nnc2n1CCN(Cc1ccc(Cl)cc1)CC2 (configuration not stated)	?	.	.	.	.	3%[9.04 µM]
COc1ccc(CCNC(=O)c2cccc(NS(=O)(=O)c3ccccc3F)c2)cc1OC	-10%	16%	0%	2%	14	2%
Cc1nn(C)c(C)c1CN(Cc1nc(-c2cc(F)ccc2F)oc1C)C1CC1	?	-9%	28µM*	-25%	-25	?
CC(C)c1ccc(-c2nn(-c3ccccc3)cc2C2C(C#N)=C(N)OC3=C2C(=O)CC(C)(C)C3)cc1 (configuration not stated)	18µM*	0%	20%	?	-29	?
COc1ccc(OC)c(S(=O)(=O)N2CCN(CC(O)COc3ccc(C#N)cc3)CC2)c1 (configuration not stated)	23µM*	0%	7%	?	0	?
COc1cccc(C(=O)NC2CCNCC2)c1	17%	4%	-1%	-5%	-15	-6%
COCCCC1CCN(C(=O)CCc2nnc(CCCCc3ccccc3)o2)CC1	15µM*	-17%	?	?	6	?
COc1cc2c(cc1OC)C(C)N(CCN1C(=O)c3ccccc3C1=O)CC2 (configuration not stated)	-5%	5%	23%	-2%	8	-6%
CC(=O)N1CCC2(CC1)CN(c1ccccc1)C2	-21%	17%	-1%	.	.	?
C[C@@H]1CN([C@@H](C)CO)C(=O)c2cc(C3=CCCCC3)cnc2O[C@H]1CN(C)C(=O)Nc1cccc(F)c1	-26%	.	.	.	-9	-8%
CCCCn1nc(C(=O)NC2CCCCC2)c2ccccc2c1=O	12µM*	.	.	.	-8	?
SMILES	TDP1 cell noCPT	VP16 counter	RORg inh	ELG1 DNA repair	IL1B secr inh	TDP1 cell CPT
CCOC(=O)c1ccccc1NC(=O)c1cn(CC(C)C)c(=O)c2cc(OC)c(OC)cc12	?	.	.	.	.	-2%
Cc1ccc(-c2cc(C(=O)OCC(=O)Nc3ncc(C(F)(F)F)cc3Cl)c3ccccc3n2)cc1	?	-4%	-6%	?	28	15µM*
COc1ccc2nc(NC(=O)c3ccc(-n4nc(C)cc4C)cc3)sc2c1	0%	-2%	-1%	?	-15	-6%
Cc1ccccc1NC(=O)c1ccc(-c2ccc(Cl)cc2Cl)o1	13µM*	2%	3%	-1%	-11	?
O=C(CC(Sc1ccc(Br)cc1)C(=O)O)c1ccc(F)cc1 (configuration not stated)	4.6µM*	?	?	6%	-92*	9.2µM*
O=S(=O)(c1cnc[nH]1)N1CCc2ccccc21	23µM*	4%	-11%	3%	18	?
N/C(=N\NC(=O)c1ccc(F)cc1)c1cc2ccccc2oc1=O	-1%	?	3.5µM*	1%	42	-2%
O=C(CSc1nnc(-c2cccnc2)n1-c1ccccc1)Nc1ccccc1	-12%	13%	-15%	-23%	-10	?
COc1ccc(CN(CCC#N)C(=S)NC(=O)c2ccccc2)cc1	?	0.56µM*	0.32µM*	1%	-17	?
Cc1onc(-c2ccccc2)c1C(=O)N1CCN(c2ncccn2)CC1	-21%	10%	-20%	-2%	6	-15%
O=C(/C=C/c1ccccc1[N+](=O)[O-])N1CCc2ccccc2C1	16µM*	23%	?	?	-53*	?
CC1CCCCC1NC(=O)CCCCCn1c(=S)[nH]c2ccsc2c1=O (configuration not stated)	?	?	11µM*	-6%	6	-10%
COc1cccc(NC(=O)C2CCC(CNS(=O)(=O)c3ccc4c(c3)CC(C)N4C(C)=O)CC2)c1 (configuration not stated)	18µM*	-14%	30%	?	24	23µM*
Cc1ccc(C(=O)N2CCC(N3CCC(C(=O)N4CCOCC4)CC3)CC2)cc1C	-4%	0%	-10%	-1%	10	17%
Cc1ccc(S(=O)(=O)NCc2ccccc2NS(=O)(=O)c2ccc(C)cc2)cc1	?	.	.	.	8	?
CCN(CC)CCN(C(=O)c1ccco1)c1nc2ccc(F)cc2s1	-35%	.	.	.	.	-15%
